“And” between values parts separate entries of the source, which are not always exact repeats. Identical values can stand only once. Inconclusive results are not listed. More than one record can exist for a structure, and the calls need not agree. The source made the active and inactive calls. Unless noted, calls come from the whole dose curve; as a rule, active = well fitted curve in the direction sought with a large enough effect in the repeat runs; inconclusive = weak or mixed curves; inactive = no such curve, though single readings can be large; an effect the other way counts as inactive or inconclusive.

A short description of assay [1]: qHTS assay for small molecules that induce genotoxicity in human embryonic kidney cells expressing luciferase-tagged ATAD5 (AID 651632). Note: nearly all actives have a fitted effect of over 15% in size. A digest of the protocol: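 ATAD5-luc HEK293T, 2,000 cells/well; cpd or DMSO pin-transferred; 16 hr, 37C/5% CO2; Amplite 30 min RT; luminescence.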
For orientation: In qHTS, concentration-response curves come from the screen itself.

Assay [2] in a line: qHTS assay for small molecule agonists of the p53 signaling pathway - cell viability (AID 651633; calls by dose curve; note: nearly all actives have a fitted effect of over 30% in size; note: potency is the fitted concentration of half-maximal effect). In a few lines: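 p53RE-bla cells were treated with compound for 16 hours at 37 C. Cytotoxicity was then measured as CellTiter-Glo luminescence after 30 min at room temperature.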
A short description of assay [3]: qHTS assay for small molecules that induce genotoxicity in human embryonic kidney cells expressing luciferase-tagged ATAD5 - cell viability (AID 651634; calls by dose curve; note: nearly all actives have a fitted effect of over 25% in size; note: potency is the fitted concentration of half-maximal effect). A digest of the protocol: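 Fluorescence from CellTiter-Fluor, reporting protease activity within live cells, served as the viability read-out. HEK293T cells carrying luciferase-tagged ATAD5 had been treated with compound for 15.5 hr at 37C.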

The nature of assay [4]: qHTS assay for small molecule disruptors of the mitochondrial membrane potential - cell viability (AID 720634; calls by dose curve; note: nearly all actives have a fitted effect of over 20% in size; note: potency is the fitted concentration of half-maximal effect). A digest of the protocol:
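Cells: HepG2, 2,000/well, attached overnight. Compound 1 hr, 37 C/5% CO2. +m-MPI dye, +CellTiter-Glo 30 min RT. Readout: luminescence (ATP).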

Assay [5] in a line: qHTS assay for small molecule disruptors of the mitochondrial membrane potential (AID 720635). Note: potency is the fitted concentration of half-maximal effect. A digest of the protocol:
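HepG2 cells exposed to compound 1 hr at 37C, then Mito-MPS dye 30 min. Ratio read of aggregate (540/590 nm) versus monomer (490/535 nm) fluorescence.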

Assay [6] in a line: qHTS assay to test for compound auto fluorescence at 590 nm (red) in HepG2 cells (AID 720674). A digest of the protocol: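 HepG2 cells, 2,000 per well in MEM with 10% FBS, attached overnight at 37 C, then got 23 nL compound or DMSO. After 1 hr at 37 C, 5% CO2, red fluorescence was read at 540/590 nm against Rose Bengal sodium as reference.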
Assay [7] is described as follows: qHTS assay to test for compound auto fluorescence at 535 nm (green) in HepG2 cells (AID 720675).
The nature of assay [8]: qHTS assay to test for compound auto fluorescence at 460 nm (blue) in HEK293 cells (AID 720678). A digest of the protocol: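 HEK293, 2,000 cells/well, 10% dialyzed FBS; attach 4-5 hr 37C; pin compound or DMSO; o/n 37C/5% CO2; fluorescence 405/460 nm; triamterene-equivalent units.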
Assay [9] is described as follows: qHTS assay to test for compound auto fluorescence at 590 nm (red) in HEK293 cells (AID 720679). In a few lines:
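Intensity at 540nm excitation and 590nm emission is reported as Rose Bengal sodium-equivalent autofluorescence. Measurements followed overnight exposure (37C, 5% CO2) of HEK293 cells, 2,000 per well, to 23 nL compound.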

Assay [10] can be described thus: qHTS assay to test for compound auto fluorescence at 535 nm (green) in HEK293 cells (AID 720680).
The nature of assay [11]: qHTS assay to test for compound auto fluorescence at 460 nm (blue) in HEK293 cell free culture (AID 720681). A digest of the protocol:
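Compounds were added to cell-free DMEM with 10% FBS and fluorescence read directly. The blue channel used 405 nm excitation and 460 nm emission, with triamterene as the reference fluorophore.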

A short description of assay [12]: qHTS assay to test for compound auto fluorescence at 535 nm (green) in HEK293 cell free culture (AID 720682). A digest of the protocol:
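Steps: dispense DMEM/10% FBS into empty wells; pin in compound or DMSO; measure fluorescence at 485/535 nm. Values are fluorescein equivalents.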

Assay [13] in a line: qHTS assay to test for compound auto fluorescence at 590 nm (red) in HEK293 cell free culture (AID 720683). In a few lines: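 Cell-free wells of DMEM with 10% FBS received compound, and intrinsic fluorescence was read at excitation/emission 540/590 nm. Values expressed as equivalence to Rose Bengal sodium.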
Assay [14] is described as follows: qHTS assay to test for compound auto fluorescence at 590 nm (red) in HepG2 cell free culture (AID 720684). In a few lines:
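Compound was pinned into wells holding MEM with 10% FBS and no cells, and red fluorescence was read at Ex/Em 540/590 nm. Signal is expressed as auto fluorescence equivalency relative to Rose Bengal sodium.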

The nature of assay [15]: qHTS assay to test for compound auto fluorescence at 535 nm (green) in HepG2 cell free culture (AID 720686).
Assay [16] in a line: qHTS assay to test for compound auto fluorescence at 460 nm (blue) in HepG2 cells (AID 720687). In a few lines:
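HepG2 cells in MEM with 10% FBS, attached overnight at 37 C, were exposed to compound or DMSO for 1 hr at 37 C, 5% CO2. Blue fluorescence was read at 405/460 nm, with triamterene as reference fluorophore.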

Assay [17] has as its target Glucocorticoid receptor (Homo sapiens) (UniProt P04150). Kind of assay: qHTS assay to identify small molecule agonists of the glucocorticoid receptor (GR) signaling pathway (AID 720691; active = well fitted activation curve with a large enough effect in the signal ratio in the repeat runs, not every such curve was filed as active; the % refers to the signal ratio). In a few lines: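 Fluorescence intensity from LiveBLAzer B/G FRET substrate (2 h, room temperature) reports beta-lactamase expression driven by the glucocorticoid response element in GR-bla HeLa cells after 18 h compound exposure at 37 C.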

For assay [18] the target is unchanged. The experiment in a line: qHTS assay to identify small molecule antagonists of the glucocorticoid receptor (GR) signaling pathway (AID 720692; active = well fitted inhibition curve with a large enough effect in the signal ratio in the repeat runs, not every such curve was filed as active; the % refers to the signal ratio; note: potency is the fitted concentration of half-maximal effect). In a few lines:
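HeLa GR-bla cells; cmpd + dex 5 nM final, 18 h 37 C; LiveBLAzer B/G FRET substrate 2 h RT; fluorescence intensity read. Antagonist mode, qHTS.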

Assay [19] is described as follows: qHTS assay for small molecule agonists of the p53 signaling pathway (AID 651631; calls by dose curve; note: nearly all actives have a fitted effect of over 15% in size; note: potency is the fitted concentration of half-maximal effect). In a few lines: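 HCT-116 p53RE-bla reporter line, 16 h compound treatment at 37 °C, then fluorescence after 2 h with B/G FRET substrate.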
Assay [20] is described as follows: qHTS assay to test for compound auto fluorescence at 460 nm (blue) in HepG2 cell free culture (AID 720685). A digest of the protocol: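 Compound (23 nL) or DMSO pinned into cell-free MEM with 10% FBS; blue fluorescence read at 405/460 nm excitation/emission, expressed as auto-fluorescence equivalency to triamterene.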

Glucocorticoid receptor (Homo sapiens), sequence (P04150 whole entry, looked up): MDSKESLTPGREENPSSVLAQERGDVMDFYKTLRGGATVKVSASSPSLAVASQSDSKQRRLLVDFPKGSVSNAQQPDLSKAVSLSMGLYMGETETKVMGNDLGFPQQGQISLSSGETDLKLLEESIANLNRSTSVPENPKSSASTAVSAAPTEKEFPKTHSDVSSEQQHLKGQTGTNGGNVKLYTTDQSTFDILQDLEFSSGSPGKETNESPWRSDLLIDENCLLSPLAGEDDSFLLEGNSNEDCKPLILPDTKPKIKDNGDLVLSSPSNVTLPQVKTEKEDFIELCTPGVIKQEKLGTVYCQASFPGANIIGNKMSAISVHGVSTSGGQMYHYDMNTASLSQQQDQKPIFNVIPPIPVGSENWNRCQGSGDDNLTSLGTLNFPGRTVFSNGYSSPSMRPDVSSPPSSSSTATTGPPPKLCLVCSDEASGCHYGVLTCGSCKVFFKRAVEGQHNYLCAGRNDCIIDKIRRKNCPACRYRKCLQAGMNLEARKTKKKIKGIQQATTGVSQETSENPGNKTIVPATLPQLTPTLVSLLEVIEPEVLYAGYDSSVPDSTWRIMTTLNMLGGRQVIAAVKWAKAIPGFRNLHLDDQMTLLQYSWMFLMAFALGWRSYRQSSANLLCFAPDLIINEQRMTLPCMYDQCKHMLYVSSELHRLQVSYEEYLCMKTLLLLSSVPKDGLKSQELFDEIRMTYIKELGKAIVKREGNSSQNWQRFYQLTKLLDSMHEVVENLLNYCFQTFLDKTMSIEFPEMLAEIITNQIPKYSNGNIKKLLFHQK

With `Cc1ccc(C(C)C)cc2c(C)ccc1-2`, the Potency entry in assay [1], in assay [2], in assay [3], in assay [4], in assay [5] and in assay [6] was “inactive” each time. In addition, the Potency result in [7], in assay [8], in assay [9], in [10], in assay [11] and in assay [12] was “inactive” each time. In addition, the Potency result in [13], in assay [14], in assay [15], in assay [16], in [17] and in assay [18] was “inactive” throughout.
Take `Oc1c(I)cc(Cl)c2cccnc12`: the Potency is 29.8 µM (active) in [19]; 16.8 µM (active) and 19.3 µM (active) in assay [2]; 48.5 µM (active) in [5]. In addition, the Potency result in [4], in assay [6], in assay [7], in assay [8], in assay [9] and in assay [11] was “inactive” in each case. Further, the Potency entry in [12], in assay [13], in assay [14], in assay [20], in assay [15] and in assay [16] was “inactive” throughout.
In the case of `Sc1nc2ccccc2s1`, the Potency result in assay [19], in assay [2], in assay [3], in assay [4], in assay [6] and in assay [7] was “inactive” throughout. Further, the Potency result in assay [8], in assay [9], in assay [10], in [11], in [12] and in [13] was “inactive” throughout. The Potency result in assay [14], in assay [20], in [15], in [16], in assay [17] and in assay [18] was “inactive” throughout.
Take `CCCCC/C=C\C/C=C\CCCCCCCC(=O)O`: the Potency entry in assay [1], in [3], in [4], in assay [5], in [6] and in assay [7] was “inactive” throughout. Also, the Potency result in assay [8], in [9], in assay [11], in [12], in assay [13] and in [14] was “inactive” throughout. Besides, the Potency result in [20], in assay [15] and in assay [16] was “inactive” throughout. In assay [2], the Potency result was “inactive and 54.5 µM (active)”.
`Cl[Si](Cl)(c1ccccc1)c1ccccc1`: the Potency result in assay [1], in [2], in assay [3], in assay [4], in assay [6] and in assay [7] was “inactive” each time. The Potency result in assay [8], in assay [9], in [10], in [11], in assay [12] and in assay [13] was “inactive” throughout. The Potency result in [14], in assay [20], in assay [15], in assay [16] and in assay [17] was “inactive” in each case. Also, the Potency in assay [5] was 5.57 µM (active).
In the case of `C=CC(=O)Nc1cc2c(Nc3ccc(F)c(Cl)c3)ncnc2cc1OCCCN1CCOCC1`, the Potency in assay [19] was 11.9 µM (active); in assay [2] it was 29.8 µM (active); in [3] it was 10.6 µM (active); in assay [18], 3.01 µM (active). For the same compound, the Potency result in [4], in [6], in [7], in assay [8], in [9] and in [10] was “inactive” throughout. Also, the Potency entry in assay [11], in assay [12], in assay [13], in assay [14], in assay [20] and in assay [15] was “inactive” in each case. Moreover, the Potency entry in [16] and in assay [17] was “inactive” each time.
Regarding `CC(C)(C)c1csc(-c2cc3cc(OCc4ccccc4CC(=O)O)ccc3o2)n1`, the Potency entry in [1], in [6], in assay [7], in assay [8], in assay [9] and in assay [11] was “inactive” throughout. The Potency result in assay [12], in assay [13], in assay [14], in [20], in assay [15] and in [16] was “inactive” in each case. Moreover, the Potency in [2] is 15.4 µM (active); in assay [3] it was 24.3 µM (active); in [4], 61.1 µM (active); in assay [5], 4.86 µM (active).
With `C[Si](Cl)(c1ccccc1)c1ccccc1`, the Potency result in assay [1], in assay [2], in [3], in assay [4], in assay [6] and in [7] was “inactive” in each case. Also, the Potency entry in assay [8], in [9], in assay [11], in assay [12], in [13] and in [14] was “inactive” in each case. The Potency entry in assay [20], in [15], in assay [16] and in [17] was “inactive” each time. For the same compound, in assay [5], the Potency is 26.6 µM (active).

(Values after PubChem BioAssay (Tox21).)
